# Measured values as given in PubChem BioAssay (EPA / NIEHS).
# Inconclusive results are not listed. Calls of active or inactive are those of the source. Rule for the calls: active = hit-call score of the fitted dose curve at least 0.9, where 1 is the maximum; inconclusive = response in the unintended direction; inactive = score below 0.9.
# Assays:
# [1] = biological target: human Phosphodiesterase 4A1 (PDE4A1), PDE4A (gene 5141) (UniProt P27815); assay: NVS_ENZ_hPDE4A1: NovaScreen (NVS) Enzymatic Assay for human Phosphodiesterase 4A1 (PDE4A1) (AID 2283191)
# human Phosphodiesterase 4A1 (PDE4A1), PDE4A (gene 5141), sequence (P27815 whole entry, looked up): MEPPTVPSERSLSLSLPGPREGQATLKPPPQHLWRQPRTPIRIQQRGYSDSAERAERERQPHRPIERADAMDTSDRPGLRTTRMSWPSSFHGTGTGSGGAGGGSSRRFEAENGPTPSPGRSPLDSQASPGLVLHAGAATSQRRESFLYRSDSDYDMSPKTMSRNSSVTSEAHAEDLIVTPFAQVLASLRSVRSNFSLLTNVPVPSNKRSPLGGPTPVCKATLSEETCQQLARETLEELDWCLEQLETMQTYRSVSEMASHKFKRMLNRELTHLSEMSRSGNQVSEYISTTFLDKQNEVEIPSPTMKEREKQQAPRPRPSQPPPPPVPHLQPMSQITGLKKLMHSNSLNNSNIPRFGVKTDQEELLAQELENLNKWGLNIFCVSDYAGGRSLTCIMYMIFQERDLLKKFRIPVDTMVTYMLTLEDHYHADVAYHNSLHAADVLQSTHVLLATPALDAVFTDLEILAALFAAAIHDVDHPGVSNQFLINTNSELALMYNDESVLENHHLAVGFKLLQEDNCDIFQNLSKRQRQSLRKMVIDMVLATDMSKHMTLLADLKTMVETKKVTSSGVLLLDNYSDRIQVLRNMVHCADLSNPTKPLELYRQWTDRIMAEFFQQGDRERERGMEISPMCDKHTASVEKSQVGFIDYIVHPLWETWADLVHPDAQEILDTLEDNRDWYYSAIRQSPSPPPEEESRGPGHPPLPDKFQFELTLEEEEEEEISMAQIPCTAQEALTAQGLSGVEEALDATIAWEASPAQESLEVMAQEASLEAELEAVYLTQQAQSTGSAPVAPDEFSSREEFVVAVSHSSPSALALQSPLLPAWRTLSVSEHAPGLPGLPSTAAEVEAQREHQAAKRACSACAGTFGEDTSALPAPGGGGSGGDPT
# How it was run: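 Fluorescent substrate turnover by recombinant PDE4A1 read after 1 h by mobility-shift separation. Primary duplicate screen at 25 uM; hits retested in concentration series with a 50 uM maximum, relative to DMSO.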
# [2] = biological target: cAMP-dependent protein kinase catalytic subunit alpha (Homo sapiens) (UniProt P17612); assay: NVS_ENZ_hPKA: NovaScreen (NVS) Enzymatic Assay for human Protein Kinase A (PKA) (AID 2283192)
# How it was run: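 Cell-free kinase activity read by fluorescence after mobility-shift separation of substrate and product, 1 h post-dosing. Single-concentration duplicate screen (25 uM) preceded singleton concentration series (top 50 uM); loss of signal versus DMSO.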
# [3] = biological target: human Phosphodiesterase 5 (PDE5), PDE5A (gene 8654) (UniProt O76074); assay: NVS_ENZ_hPDE5: NovaScreen (NVS) Enzymatic Assay for human Phosphodiesterase 5 (PDE5) (AID 2283194)
# How it was run: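 Screening began in duplicate at 25 uM, with actives taken into concentration-response. Enzyme activity of recombinant PDE5 toward its substrate was measured at 1 h by fluorescence mobility-shift detection, relative to DMSO controls.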
# [4] = biological target: human Phosphoinositide 3-kinase alpha (PI3Ka), PIK3CA (gene 5290) (UniProt P42336); assay: NVS_ENZ_hPI3Ka: NovaScreen (NVS) Enzymatic Assay for human Phosphoinositide 3-kinase alpha (PI3Ka) (AID 2283196)
# human Phosphoinositide 3-kinase alpha (PI3Ka), PIK3CA (gene 5290), sequence (P42336 whole entry, looked up): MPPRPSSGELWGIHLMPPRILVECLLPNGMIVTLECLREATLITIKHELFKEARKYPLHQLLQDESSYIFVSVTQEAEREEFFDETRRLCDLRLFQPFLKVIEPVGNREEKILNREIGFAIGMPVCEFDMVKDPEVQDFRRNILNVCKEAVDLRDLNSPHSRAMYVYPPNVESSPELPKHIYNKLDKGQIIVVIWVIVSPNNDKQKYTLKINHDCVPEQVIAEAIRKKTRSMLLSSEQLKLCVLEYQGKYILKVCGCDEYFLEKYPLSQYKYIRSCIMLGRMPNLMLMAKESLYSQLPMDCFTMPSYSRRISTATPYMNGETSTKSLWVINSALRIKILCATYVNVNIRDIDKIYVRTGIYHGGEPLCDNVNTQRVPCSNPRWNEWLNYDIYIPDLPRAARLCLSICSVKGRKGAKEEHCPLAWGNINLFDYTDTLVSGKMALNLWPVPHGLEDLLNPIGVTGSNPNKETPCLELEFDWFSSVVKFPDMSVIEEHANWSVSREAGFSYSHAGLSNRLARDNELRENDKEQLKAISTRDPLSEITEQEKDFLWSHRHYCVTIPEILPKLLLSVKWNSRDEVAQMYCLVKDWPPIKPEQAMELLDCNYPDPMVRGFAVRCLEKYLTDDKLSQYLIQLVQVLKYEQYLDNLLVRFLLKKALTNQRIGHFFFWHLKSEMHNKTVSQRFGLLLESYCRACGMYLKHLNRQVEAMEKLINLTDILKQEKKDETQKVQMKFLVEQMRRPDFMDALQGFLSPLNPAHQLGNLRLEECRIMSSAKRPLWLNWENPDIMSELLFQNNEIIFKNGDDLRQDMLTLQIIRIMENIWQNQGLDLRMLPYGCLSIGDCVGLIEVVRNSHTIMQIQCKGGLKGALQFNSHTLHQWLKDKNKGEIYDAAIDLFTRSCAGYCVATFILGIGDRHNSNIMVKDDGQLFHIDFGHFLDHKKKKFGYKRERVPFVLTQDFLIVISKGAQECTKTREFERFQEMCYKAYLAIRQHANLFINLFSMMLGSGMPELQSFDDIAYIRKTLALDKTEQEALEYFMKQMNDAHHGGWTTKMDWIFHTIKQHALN
# How it was run: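 Enzyme activity as fluorescence after mobility-shift separation of substrate and product, 1 h reaction, recombinant human PI3Kα; concentration-response to 50 uM max for chemicals passing a 25 uM duplicate screen.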
# [5] = biological target: Serine/threonine-protein phosphatase PP1-alpha catalytic subunit (Homo sapiens) (UniProt P62136); assay: NVS_ENZ_hPPP1CA: NovaScreen (NVS) Enzymatic Assay for human Protein Phosphatase 1 Aatalytic subunit Alpha (PPP1CA) (AID 2283200)
# Serine/threonine-protein phosphatase PP1-alpha catalytic subunit (Homo sapiens), sequence (P62136 whole entry, looked up): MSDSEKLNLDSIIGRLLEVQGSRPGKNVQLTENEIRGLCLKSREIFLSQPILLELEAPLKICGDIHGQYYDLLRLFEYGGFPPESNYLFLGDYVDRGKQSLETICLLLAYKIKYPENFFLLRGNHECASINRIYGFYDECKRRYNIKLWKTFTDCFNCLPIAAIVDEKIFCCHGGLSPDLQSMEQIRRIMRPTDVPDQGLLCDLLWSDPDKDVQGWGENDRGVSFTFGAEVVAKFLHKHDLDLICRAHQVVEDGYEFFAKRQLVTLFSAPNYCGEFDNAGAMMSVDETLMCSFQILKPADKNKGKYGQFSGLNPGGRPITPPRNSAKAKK
# How it was run: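 Chemicals were first screened in duplicate at 25 uM, and those passing threshold (e.g. 30% inhibition) were run as concentration series to 50 uM. Cell-free recombinant protein, 1.33 h read, fluorescent substrate/product mobility-shift detection, normalised to DMSO.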
# [6] = biological target: human Protein Tyrosine Phosphatase Non-receptor Type 1 (PTPN1), PTPN1 (gene 5770) (UniProt P18031); assay: NVS_ENZ_hPTPN1: NovaScreen (NVS) Enzymatic Assay for human Protein Tyrosine Phosphatase Non-receptor Type 1 (PTPN1) (AID 2283201)
# How it was run: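 Chemicals were first tested in duplicate at 25 uM, and those passing threshold went on to singleton concentration series topping at 50 uM. Recombinant enzyme, specific substrate, product separated by mobility shift, fluorescence read at 1.33 h; activity loss relative to DMSO.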
# [7] = biological target: Tyrosine-protein phosphatase non-receptor type 12 (Homo sapiens) (UniProt Q05209); assay: NVS_ENZ_hPTPN12: NovaScreen (NVS) Enzymatic Assay for human Protein Tyrosine Phosphatase Non-receptor Type 12 (PTPN12) (AID 2283204)
# How it was run: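 Single-concentration duplicates (25 uM) preceded singleton concentration-response up to 50 uM for chemicals passing threshold. Cell-free recombinant PTPN12 activity was read 1.33 h after dosing via fluorescence after mobility-shift separation; loss of signal versus DMSO.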
# [8] = biological target: Tyrosine-protein phosphatase non-receptor type 13 (Homo sapiens) (UniProt Q12923); assay: NVS_ENZ_hPTPN13: NovaScreen (NVS) Enzymatic Assay for human Protein Tyrosine Phosphatase Non-receptor Type 13 (PTPN13) (AID 2283205)
# How it was run: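 Screened first at a single 25 uM in duplicate; compounds passing the threshold (e.g. 30% inhibition) were rerun in concentration series, top 50 uM. Recombinant enzyme, fluorescent substrate, mobility-shift separation, 0.5 h read. Data fitted as inhibition relative to DMSO.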
# [9] = biological target: Tyrosine-protein phosphatase non-receptor type 14 (Homo sapiens) (UniProt Q15678); assay: NVS_ENZ_hPTPN14: NovaScreen (NVS) Enzymatic Assay for human Protein Tyrosine Phosphatase Non-receptor Type 14 (PTPN14) (AID 2283206)
# How it was run: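 Fluorescent substrate turnover by recombinant human PTPN14 was measured 0.5 h after compound addition, with substrate and product separated by mobility shift. Single-point screening at 25 uM, then concentration-response up to 50 uM for chemicals meeting threshold (e.g., 30% inhibition).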
# [10] = biological target: human Protein Tyrosine Phosphatase Non-receptor Type 4 (PTPN4), PTPN4 (gene 5775) (UniProt P29074); assay: NVS_ENZ_hPTPN4: NovaScreen (NVS) Enzymatic Assay for human Protein Tyrosine Phosphatase Non-receptor Type 4 (PTPN4) (AID 2283208)
# human Protein Tyrosine Phosphatase Non-receptor Type 4 (PTPN4), PTPN4 (gene 5775), sequence (P29074 whole entry, looked up): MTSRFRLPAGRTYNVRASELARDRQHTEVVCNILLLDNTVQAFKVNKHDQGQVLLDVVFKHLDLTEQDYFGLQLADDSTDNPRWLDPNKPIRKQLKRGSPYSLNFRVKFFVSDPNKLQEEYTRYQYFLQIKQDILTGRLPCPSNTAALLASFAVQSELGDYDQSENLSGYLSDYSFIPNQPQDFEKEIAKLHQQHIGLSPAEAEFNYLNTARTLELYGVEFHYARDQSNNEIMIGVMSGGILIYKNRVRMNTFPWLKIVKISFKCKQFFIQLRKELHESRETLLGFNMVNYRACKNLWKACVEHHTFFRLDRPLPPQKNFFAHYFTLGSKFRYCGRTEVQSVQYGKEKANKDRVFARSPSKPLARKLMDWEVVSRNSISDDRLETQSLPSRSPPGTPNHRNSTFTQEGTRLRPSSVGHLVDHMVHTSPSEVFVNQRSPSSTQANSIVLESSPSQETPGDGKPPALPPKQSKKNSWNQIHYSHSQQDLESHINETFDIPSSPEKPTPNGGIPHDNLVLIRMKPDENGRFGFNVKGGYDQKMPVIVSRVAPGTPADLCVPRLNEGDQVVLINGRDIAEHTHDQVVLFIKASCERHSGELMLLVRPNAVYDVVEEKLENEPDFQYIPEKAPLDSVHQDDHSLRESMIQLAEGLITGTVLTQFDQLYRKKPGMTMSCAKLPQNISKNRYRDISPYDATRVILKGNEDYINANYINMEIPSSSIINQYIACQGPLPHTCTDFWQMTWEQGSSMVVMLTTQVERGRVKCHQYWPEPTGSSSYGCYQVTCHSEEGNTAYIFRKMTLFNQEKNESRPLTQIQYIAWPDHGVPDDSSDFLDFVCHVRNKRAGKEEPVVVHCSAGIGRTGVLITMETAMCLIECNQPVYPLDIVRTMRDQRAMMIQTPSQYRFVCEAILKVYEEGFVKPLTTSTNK
# How it was run: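 Screened in duplicate at 25 uM, with hits then titrated to a top concentration of 50 uM. Recombinant Sf9-derived PTPN4 turnover was read by fluorescence with electrophoretic separation, 1.33 h after compound addition. DMSO served as baseline.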
# [11] = biological target: human Protein Tyrosine Phosphatase Non-receptor Type 9 (PTPN9), PTPN9 (gene 5780) (UniProt P43378); assay: NVS_ENZ_hPTPN9: NovaScreen (NVS) Enzymatic Assay for human Protein Tyrosine Phosphatase Non-receptor Type 9 (PTPN9) (AID 2283209)
# How it was run: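 Sf9-expressed enzyme in a cell-free assay, fluorescence read 1.33 h after dosing with mobility-shift separation of substrate and product. Tested at 25 uM in duplicate, then up to 50 uM; signal loss versus DMSO.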
# [12] = biological target: human Protein Tyrosine Phosphatase Receptor Type B (PTPRB), PTPRB (gene 5787) (UniProt P23467); assay: NVS_ENZ_hPTPRB: NovaScreen (NVS) Enzymatic Assay for human Protein Tyrosine Phosphatase Receptor Type B (PTPRB) (AID 2283211)
# How it was run: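 Recombinant human PTPRB with a fluorescent substrate, product separated by electrophoretic mobility shift; read 1 h after dosing. Primary screen in duplicate at 25 uM; actives then retested in concentration series; loss of signal versus DMSO.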
# [13] = biological target: human Protein Tyrosine Phosphatase Receptor Type F (PTPRF), PTPRF (gene 5792) (UniProt P10586); assay: NVS_ENZ_hPTPRF: NovaScreen (NVS) Enzymatic Assay for human Protein Tyrosine Phosphatase Receptor Type F (PTPRF) (AID 2283213)
# How it was run: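 Cell-free fluorescence enzyme assay with recombinant protein and substrate; product separated by electrophoretic mobility shift. Read 1 h after dosing, single 25 uM duplicate screen, then concentration-response up to 50 uM; loss of signal vs DMSO.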
# [14] = biological target: human Matrix Metalloproteinase-9 (MMP9), MMP9 (gene 4318) (UniProt P14780); assay: NVS_ENZ_hMMP9: NovaScreen (NVS) Enzymatic Assay for human Matrix Metalloproteinase-9 (MMP9) (AID 2283190);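 note: cell-free recombinant MMP9 protease activity read by fluorescent substrate signal; active means inhibition seen as loss of fluorescence signal versus DMSO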
# human Matrix Metalloproteinase-9 (MMP9), MMP9 (gene 4318), sequence (P14780 whole entry, looked up): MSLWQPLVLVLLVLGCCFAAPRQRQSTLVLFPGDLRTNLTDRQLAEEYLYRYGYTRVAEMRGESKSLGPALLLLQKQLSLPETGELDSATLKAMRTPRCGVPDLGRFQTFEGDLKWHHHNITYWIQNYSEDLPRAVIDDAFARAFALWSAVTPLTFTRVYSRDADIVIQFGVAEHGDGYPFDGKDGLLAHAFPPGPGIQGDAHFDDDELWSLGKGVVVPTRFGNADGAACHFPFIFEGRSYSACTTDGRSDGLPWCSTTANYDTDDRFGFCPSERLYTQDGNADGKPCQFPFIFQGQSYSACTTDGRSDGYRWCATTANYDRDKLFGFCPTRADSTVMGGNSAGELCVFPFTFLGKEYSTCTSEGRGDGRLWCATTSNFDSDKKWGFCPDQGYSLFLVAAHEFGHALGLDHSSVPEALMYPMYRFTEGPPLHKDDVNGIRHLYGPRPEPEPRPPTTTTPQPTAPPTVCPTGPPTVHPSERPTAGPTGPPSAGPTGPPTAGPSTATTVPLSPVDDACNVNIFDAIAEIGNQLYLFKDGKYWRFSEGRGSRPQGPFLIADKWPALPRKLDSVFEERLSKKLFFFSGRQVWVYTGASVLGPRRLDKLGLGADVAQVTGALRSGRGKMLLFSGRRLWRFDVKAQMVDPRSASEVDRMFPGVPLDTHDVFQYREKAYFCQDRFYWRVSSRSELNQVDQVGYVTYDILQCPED
# How it was run: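 Cell-free fluorescence-intensity enzyme activity assay using extracted protein, read 1 h after dosing. Loss of signal versus DMSO baseline indicates inhibition; primary screen in duplicate at 25 uM, actives followed up in concentration series.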
# [15] = biological target: human Rho Associated Coiled-coil Containing Protein Kinase 1 (ROCK1), ROCK1 (gene 6093) (UniProt Q13464); assay: NVS_ENZ_hROCK1: NovaScreen (NVS) Enzymatic Assay for human Rho Associated Coiled-coil Containing Protein Kinase 1 (ROCK1) (AID 2283214)
# How it was run: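 Compounds first run in duplicate at 25 uM against recombinant human ROCK1, then followed in concentration series. Kinase activity was read 1 h post-dosing by fluorescence with mobility-shift separation, as signal loss relative to DMSO.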
# [16] = biological target: human Phosphodiesterase 10 (PDE10), PDE10A (gene 10846) (UniProt Q9Y233); assay: NVS_ENZ_hPDE10: NovaScreen (NVS) Enzymatic Assay for human Phosphodiesterase 10 (PDE10) (AID 2283195)
# human Phosphodiesterase 10 (PDE10), PDE10A (gene 10846), sequence (Q9Y233 whole entry, looked up): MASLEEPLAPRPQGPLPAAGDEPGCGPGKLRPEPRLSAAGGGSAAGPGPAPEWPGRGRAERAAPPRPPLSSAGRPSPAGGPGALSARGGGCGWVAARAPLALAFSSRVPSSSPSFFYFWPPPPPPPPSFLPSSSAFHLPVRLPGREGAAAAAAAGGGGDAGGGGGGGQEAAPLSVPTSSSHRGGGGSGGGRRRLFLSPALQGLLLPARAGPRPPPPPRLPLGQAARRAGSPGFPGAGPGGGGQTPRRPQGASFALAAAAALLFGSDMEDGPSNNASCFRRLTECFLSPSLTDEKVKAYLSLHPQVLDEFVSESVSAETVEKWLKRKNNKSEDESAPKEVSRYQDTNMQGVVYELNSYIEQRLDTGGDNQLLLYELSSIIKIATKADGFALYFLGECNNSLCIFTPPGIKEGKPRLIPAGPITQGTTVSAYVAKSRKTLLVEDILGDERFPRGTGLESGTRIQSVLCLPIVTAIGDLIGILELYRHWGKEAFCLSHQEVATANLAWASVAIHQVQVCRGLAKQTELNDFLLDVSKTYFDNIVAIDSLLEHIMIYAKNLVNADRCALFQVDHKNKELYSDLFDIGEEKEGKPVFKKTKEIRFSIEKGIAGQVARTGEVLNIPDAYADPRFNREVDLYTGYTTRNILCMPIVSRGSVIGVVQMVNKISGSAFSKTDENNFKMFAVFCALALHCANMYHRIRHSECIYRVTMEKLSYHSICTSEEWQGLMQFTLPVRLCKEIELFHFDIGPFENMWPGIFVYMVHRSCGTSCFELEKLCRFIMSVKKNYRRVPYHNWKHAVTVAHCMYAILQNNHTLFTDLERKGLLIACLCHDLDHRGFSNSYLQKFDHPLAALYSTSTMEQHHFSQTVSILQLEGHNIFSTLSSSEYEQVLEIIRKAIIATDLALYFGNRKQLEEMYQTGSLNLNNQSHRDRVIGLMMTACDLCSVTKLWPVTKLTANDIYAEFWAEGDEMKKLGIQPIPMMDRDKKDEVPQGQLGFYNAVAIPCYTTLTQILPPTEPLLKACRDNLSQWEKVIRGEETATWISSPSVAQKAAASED
# How it was run: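 Readout is fluorescence intensity following electrophoretic mobility-shift separation, 1 h after dosing of isolated PDE10A protein. Hits meeting a preset threshold at 25 uM went to concentration series (max 50 uM), analysed relative to DMSO.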
# [17] = biological target: Tyrosine-protein phosphatase non-receptor type 11 (Homo sapiens) (UniProt Q06124); assay: NVS_ENZ_hPTPN11: NovaScreen (NVS) Enzymatic Assay for human Protein Tyrosine Phosphatase Non-receptor Type 11 (PTPN11) (AID 2283202)
# How it was run: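 Compounds first tested in duplicate at 25 uM; those reaching ~30% inhibition rerun in singleton concentration-response, top 50 uM. Phosphatase activity measured after 0.5 h by fluorescence with mobility-shift separation, relative to DMSO.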
# [18] = biological target: human Protein Tyrosine Phosphatase Receptor Type M (PTPRM), PTPRM (gene 5797) (UniProt P28827); assay: NVS_ENZ_hPTPRM: NovaScreen (NVS) Enzymatic Assay for human Protein Tyrosine Phosphatase Receptor Type M (PTPRM) (AID 2283215)
# How it was run: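 Read-out is fluorescence after electrophoretic separation of substrate and product, taken 1.33 h post-dosing with recombinant enzyme. Compounds screened at 25 uM in duplicate, then concentration series for actives; activity as signal loss relative to DMSO.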
# [19] = biological target: human Protein Tyrosine Phosphatase Non-receptor Type 6 (PTPN6), PTPN6 (gene 5777) (UniProt P29350); assay: NVS_ENZ_hPTPN6: NovaScreen (NVS) Enzymatic Assay for human Protein Tyrosine Phosphatase Non-receptor Type 6 (PTPN6) (AID 2283210)
# How it was run: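 Recombinant human PTPN6 from SF9 cells, enzyme activity followed by fluorescence after mobility-shift separation of substrate and product at 1.33 h. Chemicals first tested at a single 25 uM in duplicate, then confirmed across concentration series; loss of signal relative to DMSO.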
smiles,measurement,setting,value
Cc1ccc(N)cc1O,outcome,[1],inactive
same,outcome,[2],inactive
same,outcome,[3],inactive
same,outcome,[4],inactive
same,outcome,[5],inactive
same,outcome,[6],inactive
same,outcome,[7],inactive
same,outcome,[8],inactive
same,outcome,[9],inactive
same,outcome,[10],inactive
same,outcome,[11],inactive
same,outcome,[12],inactive
same,outcome,[13],inactive
CCOC(=O)c1ccc(C2CCC(NC[C@H](O)COc3ccc(O)c(NS(C)(=O)=O)c3)CC2)cc1 (some centres not stated),AC50,[14],12.7 µM (active)
COc1ccc(-n2nc(C(F)F)cc2-c2ccc(S(C)=O)cc2)cc1 (configuration not stated),AC50,[1],0.00229 µM (active)
same,AC50,[3],12.9 µM (active)
COC(=O)CC(=O)OC,outcome,[14],inactive
same,outcome,[1],inactive
O=C(O)c1cccc(N(Cc2cccnc2)c2ccc(OC(F)F)c(OC(F)F)c2)c1,AC50,[1],0.00437 µM (active)
same,AC50,[3],3.28 µM (active)
COCCOCCOCCOC,outcome,[14],inactive
same,outcome,[5],inactive
same,outcome,[15],inactive
C=CCCCCCCCCC(=O)O,outcome,[1],inactive
same,outcome,[3],inactive
CC1(C)C(=O)N(Br)C(=O)N1Br,outcome,[1],inactive
CCc1cc(SCc2sc(-c3ccc(C(F)(F)F)cc3)nc2CN2CCN(c3ccc(OC)cc3)CC2)ccc1OCC(=O)O,AC50,[14],8.8 µM (active)
CC[C@H]1CC[C@H](NCc2cc3c(cc2OC)[C@H]2C[C@H]2C(=O)N3C)[C@H](c2ccccc2)N1,outcome,[1],inactive
same,outcome,[16],inactive
Cn1c(=O)cc(Oc2ccc(F)cc2F)c2cnc(NCC(C)(C)O)nc21,AC50,[1],0.914 µM (active)
same,AC50,[3],12.4 µM (active)
same,AC50,[16],8.25 µM (active)
O=C(O)c1cccc(Oc2ccccc2)c1,outcome,[1],inactive
same,outcome,[2],inactive
same,outcome,[3],inactive
same,outcome,[16],inactive
same,outcome,[4],inactive
same,outcome,[5],inactive
same,outcome,[17],inactive
same,outcome,[7],inactive
same,AC50,[8],0.119 µM (active)
same,outcome,[10],inactive
same,outcome,[11],inactive
same,outcome,[12],inactive
same,outcome,[13],inactive
same,outcome,[18],inactive
Fc1ccccc1[C@@H](F)COC1CCC(Nc2ncnc3[nH]ncc23)CC1 (some centres not stated),outcome,[14],inactive
COc1cccc(-c2ccc(/C=C\CN3CCCCCC3)cc2Cl)c1,outcome,[1],inactive
same,AC50,[16],22.6 µM (active)
O=C(O)CC(O)C(=O)O (configuration not stated),outcome,[1],inactive
same,outcome,[16],inactive
same,AC50,[10],39.2 µM (active)
CC[C@H](C)C(=O)O[C@H]1C[C@@H](C)C=C2C=C[C@H](C)[C@H](CC[C@@H]3C[C@@H](O)CC(=O)O3)[C@H]21,outcome,[14],inactive
same,outcome,[3],inactive
same,outcome,[4],inactive
same,outcome,[17],inactive
same,outcome,[11],inactive
CCCCCCc1ccc(O)cc1O,AC50,[1],39.2 µM (active)
same,outcome,[3],inactive
same,outcome,[5],inactive
NC(=O)NO,outcome,[14],inactive
same,outcome,[19],inactive
